Laboratory results: PubChem BioAssay (NCATS)
Results filed as inconclusive are left out. Activity calls are given as the source filed them. Unless noted, the call rests on the fitted dose curve.

Assays:
[1] = qHTS for Inhibitors of the Functional Ribonucleoprotein Complex (vRNP) of Lassa (LASV) Arenavirus: LASV Primary Screen - GLuc reporter signal (AID 1347082; calls by dose curve; tested in HEK293 reporter line; further: nearly all actives have a fitted effect of over 60% in size)
[2] = qHTS for Inhibitors of the Functional Ribonucleoprotein Complex (vRNP) of Lassa (LASV) Arenavirus: Viability assay - alamar blue signal for LASV Primary Screen (AID 1347083; calls by dose curve; tested in HEK293 reporter line; further: nearly all actives have a fitted effect of over 80% in size)
[3] = qHTS for Inhibitors of the Functional Ribonucleoprotein Complex (vRNP) of Lymphocytic Choriomeningitis Arenaviruses (LCMV): Viability assay - alamar blue signal for LCMV Primary Screen (AID 1347085; calls by dose curve; tested in HEK293 reporter line; further: nearly all actives have a fitted effect of over 80% in size)
[4] = biological target: Nucleoprotein (Lymphocytic choriomeningitis virus (strain Armstrong)) (UniProt P09992); test: qHTS for Inhibitors of the Functional Ribonucleoprotein Complex (vRNP) of Lymphocytic Choriomeningitis Arenaviruses (LCMV): LCMV Primary Screen - GLuc reporter signal (AID 1347086); further: nearly all actives have a fitted effect of over 70% in size
Sequence of Nucleoprotein (Lymphocytic choriomeningitis virus (strain Armstrong)) (P09992 whole entry, looked up): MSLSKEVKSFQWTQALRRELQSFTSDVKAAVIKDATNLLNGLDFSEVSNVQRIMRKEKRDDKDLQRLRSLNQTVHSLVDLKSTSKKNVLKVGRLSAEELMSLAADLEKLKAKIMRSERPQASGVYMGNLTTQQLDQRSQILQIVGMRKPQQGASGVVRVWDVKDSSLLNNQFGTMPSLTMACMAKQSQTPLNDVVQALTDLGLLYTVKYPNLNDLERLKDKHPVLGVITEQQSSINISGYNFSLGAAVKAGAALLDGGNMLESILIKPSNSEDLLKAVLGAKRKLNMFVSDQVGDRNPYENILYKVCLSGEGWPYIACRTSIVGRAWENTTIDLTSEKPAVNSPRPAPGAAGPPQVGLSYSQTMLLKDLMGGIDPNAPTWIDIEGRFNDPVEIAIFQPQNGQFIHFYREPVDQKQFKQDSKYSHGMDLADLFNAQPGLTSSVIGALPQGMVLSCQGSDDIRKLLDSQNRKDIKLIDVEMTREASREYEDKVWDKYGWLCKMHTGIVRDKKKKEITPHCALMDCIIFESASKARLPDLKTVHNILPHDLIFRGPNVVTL

Measured: Potency
Further: series mostly up to about 57 µM.

C=C(C)C(=O)OCC(O)CO (stereo not given)
inactive: all assays above

CCc1oc2ccccc2c1C(=O)c1cc(Br)c(O)c(Br)c1
inactive: all assays above

Oc1ccc(O)cc1
inactive: all assays above

O=C(O)c1cccnc1Nc1cccc(C(F)(F)F)c1
inactive: all assays above

CC(C)N=C(N)/N=C(\N)Nc1ccc(Cl)cc1
inactive: all assays above

c1ccc([C@H]2CN3CCSC3=N2)cc1
inactive: all assays above

Cc1oc(-c2ccccc2)nc1CCC(=O)c1ccc(CC2SC(=O)NC2=O)cc1 (stereo not given)
inactive: all assays above

CC(C)(C)NCC(O)COc1cccc2c1CCC(=O)N2 (stereo not given)
inactive: all assays above

CCCCN(CCCC)CC(O)c1cc(Cl)cc2c1-c1ccc(Cl)cc1/C2=C/c1ccc(Cl)cc1 (stereo not given)
inactive: all assays above

CCN(CC)CCOC(=O)C(c1ccccc1)C1CCCCC1 (stereo not given)
inactive: all assays above

NC1=NCC2c3ccccc3Cc3ccccc3N12 (stereo not given)
inactive: all assays above

CC1(C)O[C@@H]2C[C@H]3[C@@H]4C[C@H](F)C5=CC(=O)CC[C@]5(C)[C@H]4[C@@H](O)C[C@]3(C)[C@]2(C(=O)CO)O1
inactive: all assays above

Cc1ccc(O)c(-n2nc3ccccc3n2)c1
inactive: all assays above

O=C(CCN1CCN2CCCC2C1)N1c2ccccc2Sc2ccc(Cl)cc21 (stereo not given)
inactive: all assays above

CCCCN1CCCC1C(=O)Nc1c(C)cc(C)cc1C (stereo not given)
inactive: all assays above

CCN(CC)CC(=O)Nc1c(C)cccc1C(=O)OC
inactive: all assays above

COc1cccc(CCc2ccccc2OCC(CN(C)C)OC(=O)CCC(=O)O)c1 (stereo not given)
inactive: all assays above

Nc1nc(=O)n([C@@H]2O[C@H](CO)[C@@H](O)[C@@H]2F)cc1I
inactive: all assays above

CCn1c(=O)c2c(nc(C=Cc3ccc(OC)c(OC)c3)n2C)n(CC)c1=O
inactive: all assays above

O=C1NC(=O)[C@@]2(CCOc3ccc(F)cc32)N1
inactive: all assays above

CC1(C)OC[C@@H](COC(=O)CCc2ccc(OC[C@@H](O)CNCCNC(=O)N3CCOCC3)cc2)O1
inactive: all assays above

Cc1cccc(C)c1NC(=O)C(C)N (stereo not given)
inactive: all assays above

CC(C)(C)c1ccc(C(O)CCCN2CCC(C(O)(c3ccccc3)c3ccccc3)CC2)cc1 (stereo not given)
inactive: all assays above

CNC(=O)CN(CCN(CCN(CC(=O)[O-])CC(=O)NC)CC(=O)[O-])CC(=O)[O-].O.[Gd+3]
inactive: all assays above

Fc1ccc(C(c2ccc(F)cc2)N2CCN(C/C=C/c3ccccc3)CC2)cc1
inactive: all assays above

CC(C)NCC(O)COc1ccc(COCCOC(C)C)cc1 (stereo not given)
inactive: all assays above

Clc1ccc(Cn2c(CN3CCCC3)nc3ccccc32)cc1
inactive: all assays above

Cc1ccc(C(=O)Oc2ccc(C(O)CNC(C)(C)C)cc2OC(=O)c2ccc(C)cc2)cc1 (stereo not given)
inactive: all assays above

CCOc1ccc(NC(C)=O)cc1
inactive: all assays above

OCc1cc(C(O)CNCCCCCCOCCCCc2ccccc2)ccc1O (stereo not given)
inactive: all assays above

O=C(Nc1ccccc1)OCC(CN1CCCCC1)OC(=O)Nc1ccccc1 (stereo not given)
inactive: all assays above

CN(C)CCCOC1(Cc2ccccc2)CCCCCC1
inactive: all assays above

O=C1c2ccccc2C(=O)C1c1ccc(Br)cc1
inactive: all assays above

O=C(CCCN1CC=C(n2c(=O)[nH]c3ccccc32)CC1)c1ccc(F)cc1
inactive: all assays above

CC(C)(C)C(=O)NCCCC(=O)O
inactive: all assays above

O=C(c1ccc(F)cc1)C1CCN(CCn2c(=O)[nH]c3ccccc3c2=O)CC1
inactive: all assays above

CC1=C(CC(=O)O)c2cc(F)ccc2/C1=C\c1ccc(S(C)=O)cc1 (stereo not given)
inactive: all assays above

C#C[C@]1(O)CC[C@H]2[C@@H]3CCc4cc(OC)ccc4[C@H]3CC[C@@]21C
inactive: all assays above

CN(C)[C@@H]1C(=O)C(C(=O)NCN2CCCC2)=C(O)[C@@]2(O)C(=O)C3=C(O)c4c(O)cccc4[C@@](C)(O)C3C[C@@H]12 (stereo not given in full)
inactive: all assays above

c1cnc(N2CCN(Cc3ccc4c(c3)OCO4)CC2)nc1
inactive: all assays above

O=c1cc(CO)occ1O
inactive: all assays above

CN(C)CCC(c1ccccc1)c1ccccn1 (stereo not given)
inactive: all assays above

CN(C(=O)CN(CCO)CC(=O)N(C)C(C)(C)Cc1ccccc1)C(C)(C)Cc1ccccc1
inactive: all assays above

CC(C)c1cc2c(cc1S(=O)(=O)O)[C@@]1(C)CCC[C@@](C)(C(=O)O)[C@@H]1CC2
inactive: all assays above

O=C(CCCN1CCN(c2ccccn2)CC1)c1ccc(F)cc1
inactive: all assays above

CN1CC(=O)N2[C@H](c3ccc4c(c3)OCO4)c3[nH]c4ccccc4c3C[C@@H]2C1=O
inactive: all assays above

OCC(O)CN1CCN(c2ccccc2)CC1 (stereo not given)
inactive: all assays above

OC1C(O)C(O)C(O)C(O)C1O (stereo not given)
inactive: all assays above

FC(F)(F)C(Cl)Br (stereo not given)
inactive: all assays above

C[C@]1(Cn2ccnn2)[C@H](C(=O)O)N2C(=O)C[C@H]2S1(=O)=O
inactive: all assays above

Oc1ccc(CCNCCCCCCNCCc2ccccc2)cc1O
inactive: all assays above

CO[C@]1(NC(=O)CSC(F)F)C(=O)N2C(C(=O)O)=C(CSc3nnnn3CCO)CO[C@H]21
inactive: all assays above

Cc1cccc(OCC(O)CNC(C)(C)C)c1C (stereo not given)
inactive: all assays above

OC[C@@H](O)[C@@H](O)[C@H](O)[C@H](O)CO
inactive: all assays above

Clc1ccc(C(Cn2ccnc2)OCc2ccc(Sc3ccccc3)cc2)c(Cl)c1 (stereo not given)
inactive: all assays above

O=C(O)Cc1ccc2c(c1)C(=O)c1ccccc1CO2
inactive: all assays above

CSc1ccc(C(=O)c2[nH]c(=O)[nH]c2C)cc1
inactive: all assays above

CC1CCCCN1CCCOC(=O)c1ccc(OC2CCCCC2)cc1 (stereo not given)
inactive: all assays above

CO/N=C(/C(=O)N[C@@H]1C(=O)N2C(C(=O)O)=C(Cn3nnc(C)n3)CS[C@H]12)c1csc(N)n1
inactive: all assays above

CCOC(=O)c1cccc(N)c1
inactive: all assays above
